Where “and” joins values, the source holds several entries; their conditions need not be identical. Equal values may be shown once. The whole screen tested about 5,500 compounds, of which about 2,000 (36%) were called active. About 18% were inconclusive and are not listed. Rule as the data show it: active = normalized growth mostly below about 0.91 (no sharp cut-off); inconclusive = no clear call, values can overlap the other calls; inactive = mostly above about 0.92. This is one part of the list.
Experiment: chemical genetic growth profiling, strain panel (AID 1159580);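 also: tested at 20 µM; growth read once vehicle control cultures reached saturation at 30 °C; 1 = growth at the plate median or of vehicle wells; lower values mean less growth of the strain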
Details: growth OD

Measured: normalized growth

CC(COc1ccccc1)N(CCCl)Cc1ccccc1 (stereo unspecified)
active: S. cerevisiae deletion strains, locus YLR027C, strain aat2, active compounds read low 0.924 | S. cerevisiae deletion strains, locus YNL071W, strain lat1, active compounds read low 0.918
inactive: S. cerevisiae deletion strains, locus YJR075W, strain HOC1, active compounds read low 1.02 | S. cerevisiae deletion strains, locus YKL009W, strain mrt4, active compounds read low 1.04 | S. cerevisiae deletion strains, locus YKL068W, active compounds read low 1.02 | S. cerevisiae deletion strains, locus YKL085W, strain MDH1 (second series), active compounds read low 1.01 | S. cerevisiae deletion strains, locus YKL085W, strain MDH1, active compounds read low 1.01 | S. cerevisiae deletion strains, locus YKL160W, strain elf1, active compounds read low 0.931 | S. cerevisiae deletion strains, locus YKL190W, strain CNB1, active compounds read low 1.01 | S. cerevisiae deletion strains, locus YKR001C, strain vps1, active compounds read low 0.996 | S. cerevisiae deletion strains, locus YKR026C, strain gcn3, active compounds read low 0.985 | S. cerevisiae deletion strains, locus YKR091W, strain srl3, active compounds read low 0.978 | S. cerevisiae deletion strains, locus YLL001W, strain dnm1, active compounds read low 1.03 | S. cerevisiae deletion strains, locus YLL026W, active compounds read low 0.976 | S. cerevisiae deletion strains, locus YLL041C, strain sdh2, active compounds read low 0.979 | S. cerevisiae deletion strains, locus YLR039C, strain RIC1, active compounds read low 0.939 | S. cerevisiae deletion strains, locus YLR058C, strain SHM2, active compounds read low 1.01 | S. cerevisiae deletion strains, locus YLR102C, strain apc9, active compounds read low 1.01 | S. cerevisiae deletion strains, locus YLR113W, strain HOG1, active compounds read low 0.977 | S. cerevisiae deletion strains, locus YLR221C, strain rsa3, active compounds read low 0.995 | S. cerevisiae deletion strains, locus YLR258W, strain gsy2, active compounds read low 0.95 | S. cerevisiae deletion strains, locus YLR262C, strain YPT6 (second series), active compounds read low 0.897 | S. cerevisiae deletion strains, locus YLR262C, strain YPT6, active compounds read low 0.977 | S. cerevisiae deletion strains, locus YLR268W, strain sec22, active compounds read low 1.04 | S. cerevisiae deletion strains, locus YLR320W, strain mms22, active compounds read low 0.985 | S. cerevisiae deletion strains, locus YLR330W, strain CHS5, active compounds read low 1.01 | S. cerevisiae deletion strains, locus YLR342W, strain FKS1 (second series), active compounds read low 0.974 | S. cerevisiae deletion strains, locus YLR342W, strain FKS1, active compounds read low 0.989 | S. cerevisiae deletion strains, locus YLR357W, strain rsc2, active compounds read low 0.969 | S. cerevisiae deletion strains, locus YLR370C, strain arc18, active compounds read low 0.963 | S. cerevisiae deletion strains, locus YLR371W, strain rom2, active compounds read low 1.02 | S. cerevisiae deletion strains, locus YLR384C, strain iki3, active compounds read low 0.999 | S. cerevisiae deletion strains, locus YLR418C, strain cdc73, active compounds read low 0.97 | S. cerevisiae deletion strains, locus YML016C, strain PPZ1, active compounds read low 1 | S. cerevisiae deletion strains, locus YML032C, strain rad52, active compounds read low 1.02 | S. cerevisiae deletion strains, locus YML120C, strain ndi1, active compounds read low 1.01 | S. cerevisiae deletion strains, locus YML124C, strain tub3, active compounds read low 1.01 | S. cerevisiae deletion strains, locus YMR058W, strain fet3, active compounds read low 0.95 | S. cerevisiae deletion strains, locus YMR078C, strain ctf18, active compounds read low 1.02 | S. cerevisiae deletion strains, locus YMR125W, strain sto1, active compounds read low 0.987 | S. cerevisiae deletion strains, locus YMR129W, active compounds read low 0.959 | S. cerevisiae deletion strains, locus YMR205C, strain PFK2, active compounds read low 0.969 | S. cerevisiae deletion strains, locus YMR223W, strain ubp8, active compounds read low 0.99 | S. cerevisiae deletion strains, locus YMR231W, strain pep5, active compounds read low 0.996 | S. cerevisiae deletion strains, locus YMR263W, strain SAP30, active compounds read low 1.01 and 0.995 | S. cerevisiae deletion strains, locus YMR307W, strain GAS1, active compounds read low 1.01 and 1 | S. cerevisiae deletion strains, locus YNL067W, strain RPL9B, active compounds read low 1.03 | S. cerevisiae deletion strains, locus YNL128W, strain TEP1, active compounds read low 1.01 | S. cerevisiae deletion strains, locus YNL153C, strain GIM3, active compounds read low 1.02 | S. cerevisiae deletion strains, locus YNL175C, strain NOP13, active compounds read low 0.996 | S. cerevisiae deletion strains, locus YNL183C, strain NPR1, active compounds read low 0.919 | S. cerevisiae deletion strains, locus YNL197C, strain WHI3, active compounds read low 1.01 | S. cerevisiae deletion strains, locus YNL209W, strain ssb2, active compounds read low 0.953 | S. cerevisiae deletion strains, locus YNL224C, strain SQS1, active compounds read low 0.984 | S. cerevisiae deletion strains, locus YNL233W, strain BNI4, active compounds read low 1.01 | S. cerevisiae deletion strains, locus YNL248C, strain rpa49, active compounds read low 0.894 | S. cerevisiae deletion strains, locus YNL250W, strain rad50, active compounds read low 1 | S. cerevisiae deletion strains, locus YNL271C, strain bni1, active compounds read low 1.01 | S. cerevisiae deletion strains, locus YNL298W, strain CLA4, active compounds read low 1 | S. cerevisiae deletion strains, locus YNL307C, strain MCK1, active compounds read low 1 | S. cerevisiae deletion strains, locus YNL322C, strain KRE1 (second series), active compounds read low 0.923 | S. cerevisiae deletion strains, locus YNL322C, strain KRE1, active compounds read low 1.01 | S. cerevisiae deletion strains, locus YNR049C, strain mso1, active compounds read low 0.975 | S. cerevisiae deletion strains, locus YNR052C, strain pop2, active compounds read low 1.01 | S. cerevisiae deletion strains, locus YOL006C, strain TOP1, active compounds read low 1.07 | S. cerevisiae deletion strains, locus YOL012C, strain htz1 0.857 | S. cerevisiae deletion strains, locus YOL147C, strain pex11, active compounds read low 1.01 | S. cerevisiae deletion strains, locus YOR001W, strain rrp6, active compounds read low 0.996 | S. cerevisiae deletion strains, locus YOR061W, strain CKA2, active compounds read low 1.01 | S. cerevisiae deletion strains, locus YOR069W, strain VPS5, active compounds read low 1.01 | S. cerevisiae deletion strains, locus YOR070C, strain gyp1, active compounds read low 0.979 | S. cerevisiae deletion strains, locus YOR080W, strain dia2, active compounds read low 0.995 | S. cerevisiae deletion strains, locus YOR083W, strain WHI5 (second series), active compounds read low 0.987 | S. cerevisiae deletion strains, locus YOR083W, strain WHI5, active compounds read low 0.9 | S. cerevisiae deletion strains, locus YOR106W, strain vam3, active compounds read low 0.89 | S. cerevisiae deletion strains, locus YOR136W, strain idh2, active compounds read low 1 | S. cerevisiae deletion strains, locus YOR144C, strain elg1, active compounds read low 1.02 | S. cerevisiae deletion strains, locus YOR184W, strain ser1, active compounds read low 0.954 | S. cerevisiae deletion strains, locus YOR231W, strain MKK1, active compounds read low 0.99 | S. cerevisiae deletion strains, locus YOR265W, strain rbl2, active compounds read low 0.997 | S. cerevisiae deletion strains, locus YOR270C, strain vph1, active compounds read low 0.838 | S. cerevisiae deletion strains, locus YOR290C, strain snf2, active compounds read low 0.898 | S. cerevisiae deletion strains, locus YOR316C, strain cot1, active compounds read low 1.02 | S. cerevisiae deletion strains, locus YPL051W, strain arl3, active compounds read low 0.916 | S. cerevisiae deletion strains, locus YPL055C, strain LGE1, active compounds read low 1 | S. cerevisiae deletion strains, locus YPL078C, strain atp4, active compounds read low 0.926 | S. cerevisiae deletion strains, locus YPL106C, strain sse1, active compounds read low 0.949 | S. cerevisiae deletion strains, locus YPL240C, strain hsp82, active compounds read low 0.991 | S. cerevisiae deletion strains, locus YPL241C, strain CIN2, active compounds read low 1 | S. cerevisiae deletion strains, locus YPL256C, strain CLN2, active compounds read low 0.981 | S. cerevisiae deletion strains, locus YPR119W, strain clb2, active compounds read low 1.02 | S. cerevisiae deletion strains, locus YPR141C, strain kar3, active compounds read low 1.01 | S. cerevisiae deletion strains, locus YPR163C, strain tif3, active compounds read low 1.02 | S. cerevisiae deletion strains, locus YPR167C, strain met16, active compounds read low 1.02 | S. cerevisiae deletion strains, strain wtn01, active compounds read low 1.03 | S. cerevisiae strains, strain wild type, active compounds read low 1

Source: PubChem BioAssay AID1159580 (chemical genetic matrix, 2015)
